Most compounds without a hit are left out; they make up all but 5.4% or so of the library.
VACV mCherry inh – qHTS for Stage-Specific Inhibitors of Vaccinia Orthopoxvirus: mCherry Reporter Primary qHTS; Vaccinia virus mCherry reporter infection, fluorescence; Potency, µM (doses to about 36.5 µM), for inactives: at the highest dose activity change, negative = inhibition, hits mostly inhibitors; 310,000 tested, 0.63% active; calls by dose curve; tested in A549 cells; further: nearly all actives have a fitted effect of over 35% in size
Lassa entry inh – qHTS for Inhibitors of binding or entry into cells for Lassa Virus; Lassa virus pseudotype entry inhibition, cell reporter; Potency, µM (highest dose often 37.9 µM), for the others: at the highest dose activity change, negative = inhibition, actives largely listed as inhibitors; 300,000 tested, 1.2% active; AID 540256, 2011; calls by dose curve; tested in HEK293 cells; further: nearly all actives have a fitted effect of over 50% in size
FMDV inh – High Throughput Screening for Foot and Mouth Disease Virus Antivirals; FMDV antiviral cell-based qHTS; Potency, µM (highest dose often 57.9 µM), for the others: at the highest dose activity change, negative = inhibition, actives largely listed as inhibitors; AID 1159524, 2015; 410,000 tested, 1.2% active; calls by dose curve; tested in HEK293T cells; further: read-out not given here; nearly all actives have a fitted effect of over 45% in size
Sm TGR inh – qHTS Assay for the Inhibitors of Schistosoma Mansoni Peroxiredoxins | Schistosoma mansoni thioredoxin glutathione reductase (TGR), Q962Y6 | purified TGR, DTNB reduction, TNB absorbance 405 nm | Potency, µM (series often up to 114 µM), for the others: top-dose activity change, negative = inhibition, most hits filed as inhibitors | 360,000 tested, 3% active | AID 485364, 2010; active means well fitted inhibition curve with a large enough effect; inconclusive means small, poorly fitted or top-dose-only effect; inactive means no such curve, though single readings can be large or run the other way; further: nearly all actives have a fitted effect of over 60% in size
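First, TGR (20 nM dispensed) and NADPH were mixed with compound. Second, a 15 min room-temperature incubation followed. Third, further NADPH and then DTNB were added to start the reaction. Finally, TNB absorbance was monitored kinetically.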
Vaccinia Venus – qHTS for Stage-Specific Inhibitors of Vaccinia Orthopoxvirus: Venus Reporter Primary qHTS; Vaccinia virus Venus reporter expression, fluorescence; 330,000 tested, 0.46% active; Potency, µM (series often up to 36.5 µM), without a hit: top-dose activity change, negative = inhibition, most hits filed as inhibitors; calls by dose curve; tested in A549 cells; further: nearly all actives have a fitted effect of over 30% in size
Marburg entry inh – qHTS for inhibitors of binding or entry into cells for Marburg Virus | Potency, µM (titrated, usually from 37.8 µM), for inactives: at the highest dose activity change, negative = inhibition, usual class: inhibitors | 300,000 tested, 1.8% active | Marburg virus pseudotyped entry inhibition, cell reporter; calls by dose curve; tested in HEK293 cells
* marks the source's active call; other numbers are inactive results; i = inactive; u = inconclusive; x = no result given; [ ] = remark or other dose. On the % scale 0 is the no-effect control and ±100 the full control effect; potency means the concentration at half of the fitted maximal effect.

SMILES	VACV mCherry inh	Lassa entry inh	FMDV inh	Sm TGR inh	Vaccinia Venus	Marburg entry inh
C[N+]1(C)CCc2cc3c(cc2[C@@H]1[C@@H]1C(=O)Oc2c1ccc1c2OCO1)OCO3	x	x	-22%	x	x	x
C[C@H]1CC[C@H]2C(=O)N(Cc3ccccc3)C[C@H](O)CN2[C@H]1c1cccc(Br)c1	x	14%[14.3 µM]	x	x	x	-5%[14.2 µM]
CCN(C(=O)CSc1nc2ccccc2nc1Cc1ccc(F)cc1)c1cccc(C)c1	-7%	u	-27%	7%	-9%	x
CCc1ccccc1Nc1nn2c(=O)c3ccc(C(=O)NCCCOC(C)C)cc3nc2s1	u	-1%[46.1 µM]	-9%	4%	u	x
CCN(CC)CCc1c(C)[nH]c(C(=O)OCc2ccccc2)c1C	i	-9%	7%	-12%	-17%	26µM*
CSc1ccccc1NC(=O)c1ccc(CN2CCOCC2)cc1	-9%	14%[46.1 µM]	12%	14%	-4%	u
CCc1nc2ccc(C(=O)O)cc2nc1CC	-13%	15µM*	u	-14%	-3%	2µM*
COC(=O)c1sc(-c2ccccc2)cc1NC(=O)Nc1ccc(F)cc1	-11%	15%[46.1 µM]	-14%	-3%	-17%	-25%[46.1 µM]
Cc1oc(-c2cccc(NC(=O)c3ccccn3)c2)nc1CNC(=O)C#Cc1ccccc1	-3%	x	16%	x	-16%	x
COCCn1c(=O)[nH]c(=O)c2c1nc(-c1ccc(-c3ccc(Cl)cc3[N+](=O)[O-])o1)n2Cc1ccccc1	u	10µM*	u	50µM*	u	u
Cc1nn(-c2ccccc2)c(-n2cccc2)c1C(=O)NCCCN1CCN(c2ccccc2F)CC1	-18%	u	-21%	4%	-17%	u
CCOc1ccccc1C1CC(c2cccs2)=NN1S(C)(=O)=O (configuration not stated)	-10%	23%	31%	4µM*	2%	u
Cc1cccc(NC(=O)/C=C/c2ccc([N+](=O)[O-])s2)c1	-22%	u	0%	-2%	-3%	u
CC1=CC[C@@H](C)O[C@@]2(C1)C(=O)Nc1ccccc12	x	x	x	x	x	-9%[14.2 µM]
OCc1ccnc2c(O)cccc12	x	4.1µM*	-12%	14µM*	x	u
Cc1nn2c(=O)cc(COC(=O)c3ccc(NC(=O)c4cccs4)cc3)nc2s1	u	13%[46.1 µM]	14µM*	-2%	u	x
COc1ccc(-n2nc(C(=O)NCC(=O)Nc3ccccn3)c3ccccc3c2=O)cc1Cl	-11%	-26%	-3%	-20%	-3%	4.1µM*
CS(=O)(=O)c1ccc(S(=O)CC(=O)OCc2ccccc2)c([N+](=O)[O-])c1 (configuration not stated)	-22%	u	8.9µM*	2.5µM*	-14%	u
CCOC(=O)C1CCN(CC(=O)Nc2c(C(=O)OC)[nH]c3ccccc23)CC1	x	x	x	3%	x	x
COc1ccc(-c2ccc(-c3nc4c(c(=O)[nH]c(=O)n4Cc4ccccc4)n3C)o2)c([N+](=O)[O-])c1	-7%	-2%	-17%	-24%	4%	-2%
CCC(=O)c1ccc(OCc2ccc(C#N)cc2)cc1	-3%	9%	30%	10%	2%	-5%[46.1 µM]
CCCCCOc1ccc(Br)cc1/C(C)=N/NC1=NCCN1	u	u	u	-19%	13µM*	10µM*
CCOC(=O)c1cnc(-n2nc(C)cc2C)nc1NCc1ccccc1	u	u	28µM*	1%	u	u
COc1ccccc1/C=C/c1nc2ccccc2[nH]1	-4%	x	x	x	-29%	x
CCOc1ccc(C(=O)NC(=S)Nc2ccc(N3CCCCC3)cc2)cc1[N+](=O)[O-]	-17%	u	u	0%	-5%	-2%
Cc1ccc(CN(Cc2cc3cccc(C)c3[nH]c2=O)C(=S)NCCCN(C)C)cc1	-16%	-12%	-15%	4%[57.1 µM]	-22%	4.5µM*
O=C(NC(=S)Nc1ccc(N2CCCCC2)c(Cl)c1)c1ccc2c(c1)OCCO2	u	u	u	0%	u	1.4µM*
Cn1c(O)c(C(c2ccccn2)c2c(O)n(C)c(=S)n(C)c2=O)c(=O)n(C)c1=S	x	-16%	9%	22µM*	7%	-1%
